This passage reports AC50 and outcome results from PubChem BioAssay (EPA / NIEHS).

Structures are written as SMILES. Activity calls are given as the source filed them. The calls were made as follows: active = hit-call score of the fitted dose curve at least 0.9, where 1 is the maximum; inactive = score below 0.9.

The target in assay [1] is Paired box protein Pax-6 (Homo sapiens) (UniProt P26367). As to the kind of experiment: ATG_Pax6_CIS: Attagene CIS-FACTORIAL HepG2 Assay for human Paired Box 6 (PAX6) (AID 2282956). The settings on record: HepG2 CIS-FACTORIAL PAX6 reporter transcription, RNA readout; actives raise or lower the signal. An outline of the steps: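 HepG2 cells transiently transfected with multiplexed cis-promoter reporter units (endogenous TF activity) were dosed for 24 h. Reporter mRNA was quantified by RT-PCR, 6-FAM labeling, HpaI digestion and capillary electrophoresis; bidirectional fitting versus DMSO baseline.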
Chain of Paired box protein Pax-6 (Homo sapiens) (P26367 whole entry, looked up): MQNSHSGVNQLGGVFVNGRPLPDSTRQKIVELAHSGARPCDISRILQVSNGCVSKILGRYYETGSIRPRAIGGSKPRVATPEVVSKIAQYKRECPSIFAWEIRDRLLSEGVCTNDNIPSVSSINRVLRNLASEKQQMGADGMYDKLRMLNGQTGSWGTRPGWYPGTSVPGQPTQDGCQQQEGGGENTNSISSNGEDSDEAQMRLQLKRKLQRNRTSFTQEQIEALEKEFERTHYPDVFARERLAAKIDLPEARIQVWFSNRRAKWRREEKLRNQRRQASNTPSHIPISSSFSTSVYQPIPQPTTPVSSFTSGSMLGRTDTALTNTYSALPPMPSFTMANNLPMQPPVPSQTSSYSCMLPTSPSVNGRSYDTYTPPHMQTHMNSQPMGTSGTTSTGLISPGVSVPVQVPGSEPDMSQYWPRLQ

Assay [2] is described as follows: ATG_PXRE_CIS: Attagene CIS-FACTORIAL HepG2 Assay for human Pregnane X Receptor Element (PXRE) (AID 2282957). The settings on record: HepG2 Attagene CIS-FACTORIAL PXRE reporter, mRNA; actives raise or lower the signal. An outline of the steps: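 Multiplexed cis-reporter assay in transiently transfected human HepG2 cells; 24 h chemical exposure. Reporter transcripts quantified by RT-PCR with fluorescent labeling and capillary electrophoresis.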

A short description of assay [3]: ATG_PPRE_CIS: Attagene CIS-FACTORIAL HepG2 Assay for human Peroxisome Proliferator-activated Response Element (PPRE) (AID 2282958). The note with it: HepG2 PPRE cis-element reporter, Attagene transcription factor profiling; actives raise or lower the signal. Summed up: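 Transcript-level reporter induction in transfected HepG2 cells after 24 h chemical exposure, quantified by fluorescence from RT-PCR products separated by capillary electrophoresis.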

The nature of assay [4]: ATG_Sox_CIS: Attagene CIS-FACTORIAL HepG2 Assay for human SRY-box transcription factor (SOX) (AID 2282960). The note with it: HepG2 Attagene cis-factorial SOX reporter, mRNA; actives raise or lower the signal. Summed up:
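Cells were transfected with reporter constructs under cis-regulatory promoters, then exposed to chemicals for 24 h. Reporter transcripts were quantified by fluorescence after RT-PCR and capillary electrophoresis; activity was fitted in both directions against DMSO.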

In assay [5] the target is Transcription factor Sp1 (Homo sapiens) (UniProt P08047). As to the kind of experiment: ATG_Sp1_CIS: Attagene CIS-FACTORIAL HepG2 Assay for human Specificity Protein 1 (Sp1) (AID 2282961). The settings on record: HepG2 Sp1 cis-reporter transcription, actives raise or lower the signal. Summed up:
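Measures mRNA induction of an Sp1-linked reporter in HepG2 cells 24 h post-dosing. Multiplexed reporters read by RT-PCR and capillary electrophoresis; DMSO serves as negative control and baseline.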

A short description of assay [6]: ATG_SREBP_CIS: Attagene CIS-FACTORIAL HepG2 Assay for human Sterol Regulatory Element Binding (SREBP) (AID 2282962). The note with it: HepG2 Attagene cis-factorial SREBP reporter, mRNA; actives raise or lower the signal. Summed up: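 HepG2 cells transiently transfected with multiplexed cis-element reporter units report endogenous transcription factor activity. After 24 h of chemical exposure, reporter mRNA was quantified by RT-PCR, 6-FAM labelling, HpaI digestion and capillary electrophoresis; bidirectional fits used DMSO as baseline.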

Assay [7] has as its target Signal transducer and activator of transcription 3 (Homo sapiens) (UniProt P40763). As to the kind of experiment: ATG_STAT3_CIS: Attagene CIS-FACTORIAL HepG2 Assay for human Signal Transducer and Activator of Transcription 3 (STAT3) (AID 2282963). The note with it: HepG2, Attagene cis-factorial STAT3 reporter transcription; actives raise or lower the signal. An outline of the steps: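 Transcript-level reporter assay. HepG2 transient MRTU transfection, 24 h exposure, fluorescence detection after RT-PCR and CE; DMSO baseline.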

Assay [8] can be described thus: ATG_TA_CIS: Attagene CIS-FACTORIAL HepG2 Assay for human TA Basal Promoter (AID 2282964). The note with it: HepG2 Attagene CIS-factorial TA basal promoter reporter; actives raise or lower the signal. An outline of the steps: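 HepG2 cells transiently transfected with multiplexed cis-promoter reporter units, dosed 24 h. Reporter mRNA measured by RT-PCR, 6-FAM labelling, HpaI digestion and capillary electrophoresis; bidirectional fit versus DMSO baseline, serving as background control.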

A short description of assay [9]: ATG_TCF_b_cat_CIS: Attagene CIS-FACTORIAL HepG2 Assay for human T-Cell-Factor with beta-catenin (TCF/b-cat) (AID 2282965). The settings on record: HepG2 TCF/beta-catenin cis-reporter transcription, actives raise or lower the signal. An outline of the steps: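 Using capillary electrophoresis as the read-out, labelled reporter cDNA fragments from transiently transfected HepG2 were sized and quantified. Exposure lasted 24 hours; activity in either direction was referenced to DMSO.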

A short description of assay [10]: ATG_RORE_CIS: Attagene CIS-FACTORIAL HepG2 Assay for human RAR-related Orphan Receptor Element (RORE) (AID 2282959). The note with it: HepG2 Attagene cis-factorial RORE reporter, mRNA; actives raise or lower the signal. An outline of the steps:
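Multiplexed reporter assay measuring mRNA induction from a cis promoter element in transiently transfected HepG2 cells after 24 h treatment. Detection via RT-PCR and capillary electrophoresis fluorescence; DMSO serves as baseline.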

Chain of Transcription factor Sp1 (Homo sapiens) (P08047 whole entry, looked up): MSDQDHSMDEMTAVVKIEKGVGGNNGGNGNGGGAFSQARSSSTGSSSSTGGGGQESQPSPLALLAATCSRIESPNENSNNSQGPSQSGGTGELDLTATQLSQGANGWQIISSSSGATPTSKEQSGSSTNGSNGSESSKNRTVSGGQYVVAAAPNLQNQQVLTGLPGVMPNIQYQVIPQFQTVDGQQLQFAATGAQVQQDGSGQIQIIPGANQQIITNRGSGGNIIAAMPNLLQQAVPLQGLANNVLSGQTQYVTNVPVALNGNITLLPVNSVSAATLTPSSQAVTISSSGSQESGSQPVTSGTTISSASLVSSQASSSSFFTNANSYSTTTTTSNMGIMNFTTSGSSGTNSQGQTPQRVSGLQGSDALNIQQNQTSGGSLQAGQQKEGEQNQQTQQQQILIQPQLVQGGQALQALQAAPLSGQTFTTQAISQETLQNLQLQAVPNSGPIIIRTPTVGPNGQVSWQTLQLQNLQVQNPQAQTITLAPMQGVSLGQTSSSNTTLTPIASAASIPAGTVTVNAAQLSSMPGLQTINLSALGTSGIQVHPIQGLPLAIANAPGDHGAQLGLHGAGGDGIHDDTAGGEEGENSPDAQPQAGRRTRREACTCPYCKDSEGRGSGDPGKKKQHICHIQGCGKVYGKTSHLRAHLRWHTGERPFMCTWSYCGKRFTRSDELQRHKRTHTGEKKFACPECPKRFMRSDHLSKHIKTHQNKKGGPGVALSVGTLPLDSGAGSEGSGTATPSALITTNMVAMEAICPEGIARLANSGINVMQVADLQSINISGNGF
Chain of Signal transducer and activator of transcription 3 (Homo sapiens) (P40763 whole entry, looked up): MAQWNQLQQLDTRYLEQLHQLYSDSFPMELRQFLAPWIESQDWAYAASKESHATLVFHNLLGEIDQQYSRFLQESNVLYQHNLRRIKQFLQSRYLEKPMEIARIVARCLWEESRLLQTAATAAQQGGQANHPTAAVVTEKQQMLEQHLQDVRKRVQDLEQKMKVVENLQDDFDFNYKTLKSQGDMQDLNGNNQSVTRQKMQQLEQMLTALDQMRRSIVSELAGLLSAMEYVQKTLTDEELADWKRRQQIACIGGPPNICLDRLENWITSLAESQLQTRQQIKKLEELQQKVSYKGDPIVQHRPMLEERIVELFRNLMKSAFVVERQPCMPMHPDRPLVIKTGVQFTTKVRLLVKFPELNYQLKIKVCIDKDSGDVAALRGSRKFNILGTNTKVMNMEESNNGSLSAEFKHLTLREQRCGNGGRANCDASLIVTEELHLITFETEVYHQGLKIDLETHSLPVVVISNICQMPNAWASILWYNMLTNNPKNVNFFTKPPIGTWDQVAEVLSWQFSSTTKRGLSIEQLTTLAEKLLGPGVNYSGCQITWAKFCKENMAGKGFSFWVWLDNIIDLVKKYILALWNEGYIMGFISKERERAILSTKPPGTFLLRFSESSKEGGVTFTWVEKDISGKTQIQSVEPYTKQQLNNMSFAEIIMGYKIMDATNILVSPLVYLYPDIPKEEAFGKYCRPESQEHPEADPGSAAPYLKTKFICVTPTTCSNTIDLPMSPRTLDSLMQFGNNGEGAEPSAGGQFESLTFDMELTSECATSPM

Take `Nc1cc(Cl)c(O)c(Cl)c1`: the AC50 (usually the concentration at which the activity in the assay is half-maximal) was 136 µM (active) in [1]; 24.8 µM (active) in assay [2]; 45.3 µM (active) in [3]; 130 µM (active) in [6]; 64.2 µM (active) in [9]. Moreover, the result in assay [4], in assay [5], in assay [7] and in assay [8] was inactive.
With `CCCCCCCCCCC(CO)CCCCCCCC` (stereo not given), the outcome in assay [1], in [2], in assay [3], in assay [4], in assay [5] and in assay [6] was inactive. Also, the compound was called inactive in assay [7], in assay [8] and in assay [9].
For `CC1(C)OC[C@@H]2O[C@@]3(C(=O)O)OC(C)(C)O[C@H]3[C@@H]2O1`, the call in assay [1], in [2], in assay [10], in assay [4], in assay [5] and in assay [6] was inactive. Besides, the call in [7], in assay [8] and in assay [9] was inactive.
As for `CC(C)=CCCC(C)CC=O` (stereo not given), the compound was called inactive in assay [1], in assay [2], in assay [10], in assay [4], in assay [5] and in [6]. The compound was classed as inactive in assay [7], in assay [8] and in assay [9].
Consider `O=C(O)CCCCCCCCCCC(=O)O`, for which the compound was called inactive in assay [1], in [2], in [10], in assay [4], in assay [5] and in assay [6]. The compound was classed as inactive in assay [7], in assay [8] and in assay [9].
For the compound `CCCCNC(=O)NS(=O)(=O)c1ccc(C)cc1`, the call in assay [1], in assay [2], in [3], in assay [4], in assay [6] and in [7] was inactive. Further, the compound was called inactive in [8] and in [9].
`Cc1ccc(Nc2ccc(O)c3c2C(=O)c2ccccc2C3=O)cc1`: the outcome in [1], in [3], in assay [4], in assay [6], in assay [7] and in [8] was inactive. The result in assay [9] was inactive. Besides, in assay [2], the AC50 was 4.96 µM (active).
With `CC(C)=CCC[C@](C)(O)[C@@H]1CC=C(C)CC1`, the call in assay [1], in [3], in assay [4], in [5], in [6] and in assay [7] was inactive. Also, the outcome in [9] was inactive. Besides, the concentration at half-maximal activity (AC50) in assay [2] is 11.1 µM (active).
Take `CC(C)=CCC[C@H](C)CC=O`: the compound was classed as inactive in [1], in assay [10], in assay [4], in assay [5], in assay [6] and in assay [7]. Moreover, the result in assay [8] and in assay [9] was inactive. Moreover, the half-maximal activity concentration (AC50) in assay [2] is 45.3 µM (active).
Regarding `O=C[C@H](O)[C@H](O)[C@H](O)CO`, the call in [1], in [2], in assay [3], in [4], in assay [5] and in assay [6] was inactive. For the same compound, the call in assay [7], in [8] and in assay [9] was inactive.
Take `CC(=O)/C=C/C1=C(C)CCCC1(C)C`: the compound was classed as inactive in assay [1], in assay [10], in assay [4], in [5], in assay [6] and in assay [7]. Also, the outcome in [8] and in assay [9] was inactive. The AC50 in [2] was 1.42 µM (active).
On to `CCCCCCCCCCCCOCCO`, for which the compound was classed as inactive in [1], in assay [2], in assay [10], in assay [4], in [7] and in assay [8]. In addition, in assay [9], the result was inactive. Besides, the AC50 in [5] was 49.9 µM (active); in assay [6], 49.1 µM (active).
Regarding `CC(CCO)CCc1ccccc1` (stereo not given), the compound was called inactive in assay [1], in [3], in assay [4], in [5], in [6] and in assay [7]. The outcome in assay [8] and in assay [9] was inactive. Moreover, in [2], the AC50 was 41.1 µM (active).
For the compound `O=Cc1ccc(F)cc1`, the outcome in assay [1], in assay [2], in assay [3], in assay [4], in assay [5] and in assay [6] was inactive. In addition, the result in assay [7], in assay [8] and in [9] was inactive.
As for `Fc1c(F)c(F)c(Br)c(F)c1F`, the compound was classed as inactive in [1], in assay [3], in [4], in assay [5], in [6] and in assay [7]. In addition, the compound was classed as inactive in assay [8] and in [9]. In [2], the AC50 was 46.5 µM (active).
For the compound `CCCCCCCCCCCCN`, the call in assay [1], in assay [2], in assay [3], in [4], in assay [5] and in assay [7] was inactive. In addition, in [9], the outcome was inactive. In assay [6], the concentration at half-maximal activity (AC50) was 18.1 µM (active).
For `CC(C)Oc1ccccc1O`, the compound was called inactive in [1], in assay [10], in assay [4], in assay [5], in assay [6] and in [7]. Moreover, the result in assay [8] and in assay [9] was inactive. Besides, in assay [2], the AC50 is 39.4 µM (active).
As to `CCC(O)CO` (stereo not given), the result in [1], in assay [3], in [4], in [6], in assay [7] and in assay [8] was inactive. In assay [9], the call was inactive. In addition, the AC50 in assay [2] was 0.0826 µM (active).
Regarding `CCCC(=O)OCCC(C)CCC=C(C)C` (stereo not given), the compound was classed as inactive in assay [1], in assay [10], in assay [4], in [5], in assay [6] and in assay [7]. In addition, the compound was classed as inactive in [8] and in assay [9]. In addition, the AC50 in [2] was 56.1 µM (active).
As to `O=C1CCCCCCCCCCOCCCCO1`, the outcome in [1], in [10], in assay [4], in [5], in assay [6] and in [7] was inactive. The compound was called inactive in [8] and in assay [9]. For the same compound, the AC50 in assay [2] was 26.6 µM (active).
